# An excerpt weighted towards active compounds, which were near 22% of everything screened.
# CYP2C9 activ – human CYP2C9 activators, primary screen, biochemical, luminescence; activation factor at 5 µM; 1.4% of 96,000 active; recombinant CYP2C9, luciferin-H conversion; active compounds read high; factor 1 = untreated enzyme, 0 = blocked; Cytochrome P450 2C9 (Homo sapiens), P11712;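 active = activation factor of 2 or more for CYP2C9 at a 5 µM dose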;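 note: 0 = sulfaphenazole-blocked wells and 1 = vehicle-only wells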
# Target sequence (P11712 whole entry, looked up): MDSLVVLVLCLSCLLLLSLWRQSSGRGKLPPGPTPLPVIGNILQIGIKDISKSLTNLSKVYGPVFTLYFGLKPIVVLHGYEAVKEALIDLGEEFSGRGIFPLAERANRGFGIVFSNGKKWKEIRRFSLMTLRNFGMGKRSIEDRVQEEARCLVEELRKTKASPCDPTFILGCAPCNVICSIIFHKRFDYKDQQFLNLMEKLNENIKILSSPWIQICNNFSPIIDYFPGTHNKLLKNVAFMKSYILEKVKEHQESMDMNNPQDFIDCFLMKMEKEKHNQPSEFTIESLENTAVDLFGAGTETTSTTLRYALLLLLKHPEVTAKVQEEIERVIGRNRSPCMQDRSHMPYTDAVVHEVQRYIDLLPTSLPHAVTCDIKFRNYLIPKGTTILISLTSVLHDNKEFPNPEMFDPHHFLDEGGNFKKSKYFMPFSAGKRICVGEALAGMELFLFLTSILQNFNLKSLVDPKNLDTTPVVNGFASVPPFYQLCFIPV
# CYP2C19 activ – human CYP2C19 activators, primary screen, biochemical, luminescence. Cytochrome P450 2C19 (Homo sapiens), P33261. recombinant CYP2C19, luciferin-H EGE luminescence; active compounds read high; 0 = fully inhibited enzyme, 1 = untreated enzyme. activation factor at 5 µM. 96,000 tested, under 10 active. AID 1025, 2008;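 active = activation factor of at least 2 at 5 µM in the primary screen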;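 note: 0 = wells with 2.5 mM tranylcypromine and 1 = vehicle-only wells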
# CYP2C9 inh – blockers of cytochrome P450 2C9 activity – biochemical, luminescence, ADME assay, primary screen | AID 777, 2007 | 20% of 96,000 active | inhibition, % at 5 µM | CYP2C9 Supersomes, luciferin-H conversion | P11712;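 active = blocking of liver enzyme CYP2C9 beyond about 50% at 5 µM, limit read from the data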
# CYP2C19 inh – blockers of cytochrome P450 2C19 activity – biochemical, luminescence, ADME assay, primary screen. CYP2C19 Supersomes, luciferin-H EGE luminescence, 30 min. P33261. 21% of 96,000 active. inhibition, % at 5 µM. AID 778, 2007;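 active = CYP2C19 inhibition above a set limit at 5 µM in the primary screen, cut at about 50% in these data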;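 note: plate controls were negative control wells for no effect and 2.5 mM tranylcypromine positive control for full effect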
# Measles CPE – compounds protecting cells from measles virus cytopathic effect, primary screen, measles RdRp inhibitor project, single point, MLSMR library, absorbance | Measles virus-infected cells, CPE protection | protection (pct of control), % at 4 µM | 1.5% of 140,000 active | AID 841, 2007; in the data active = protection mostly above about 24%, no sharp cut-off; inactive = mostly below about 26%
# * marks the source's active call; other numbers are inactive results; x = no result shown.
SMILES,CYP2C9 activ,CYP2C19 activ,CYP2C9 inh,CYP2C19 inh,Measles CPE
Cc1cccn2c(=O)c3cc(C(=O)NCc4cccnc4)c(=N)n(C)c3nc12,1,1,-4,-3,x
COc1ccccc1/C=C/C=N/NC(=O)c1ccncc1,x,x,x,x,7
CCOc1ccc2nnnn2n1,0.8,1,17,-2,6
O=C(CSc1nc2[nH]ncc2c(=O)[nH]1)NCc1ccccc1Cl,x,x,x,x,8
CN(CC(=O)N1CCCC1)S(=O)(=O)c1cc(Cl)ccc1Cl,2.4*,0.8,-141,19,21
CC1(C)Cc2ccccc2-c2nnc(C(F)(F)F)n21,x,x,x,x,41*
Cc1noc(C)c1S(=O)(=O)NCCCN1CCN(Cc2ccccc2)CC1,1,1,0,3,30*
CC(C)C(=O)NC(Nc1ccc(S(N)(=O)=O)cc1)C(Cl)(Cl)Cl (stereo unspecified),x,x,x,x,1
O=C(OCn1ncc(Br)c(Br)c1=O)c1c(F)cccc1F,0.6,0.2,38,83*,0
CCCCNc1c(NC(C)=O)c(=O)oc2ccccc12,x,x,x,x,6
c1ccc(CCc2nc(-c3cccnc3)no2)cc1,0.9,0.1,10,86*,8
Cc1cc(C)cc(Nc2nc(-c3ccc(S(=O)(=O)N4CCCC4)cc3)cs2)c1,x,x,x,x,3
Cn1c(=O)c2cn3c(c2n(C)c1=O)C(c1ccccc1)CC(c1ccccc1)=N3 (stereo unspecified),0.7,0.9,32,15,13
Cc1ccc(S(=O)(=O)NNc2nc3ccccc3nc2C(F)(F)F)cc1,0.5,0.3,50*,67*,14
CCOC(=O)c1nn(-c2ccc(C)cc2)cc1C(=O)c1ccccc1,0.6,0.3,43,66*,5
O=C(/C=C\Nc1ccc2c(c1)OCO2)c1ccccn1,0.7,0.4,31,57*,9
CC(C)OCCCNCC(O)c1ccccc1 (stereo unspecified),x,x,x,x,13
COc1ccc(/C=C/c2ccncc2)c2ccccc12,0.5,0.1,54*,88*,26
CC(=O)NC1=NN(C(C)=O)C(C)(c2ccccc2)S1 (stereo unspecified),1,0.9,4,8,2
CC(C)CSc1nc(N2CCOCC2)c2c(c1C#N)CC(C)(C)SC2,0.1,0.7,87*,26,21
Cc1ccc(S(=O)(=O)c2c(C)cc(C)nc2Cl)c(C)c1,1.8,0,-85,100*,15
COCCCn1c(C)nc2c(c1=O)c1nc3ccccc3nc1n2CCc1ccccc1,0.2,0.7,80*,29,4
Cc1cc(C)cc(N2C(=O)CN(Cc3sccc3C)C2=S)c1,x,x,x,x,46*
COc1cc(CNc2ccc3[nH]c(=O)[nH]c3c2)ccc1OCC(=O)NC(C)(C)C,0.6,0.8,38,21,36
O=C(Nc1ccccc1)OCCOc1ccccc1,0.7,0.2,29,85*,5
SMILES,CYP2C9 activ,CYP2C19 activ,CYP2C9 inh,CYP2C19 inh,Measles CPE
COc1ccccc1NC(=O)C1CCCN(S(=O)(=O)c2cccc3nsnc23)C1 (stereo unspecified),0.3,0.3,71*,72*,4
C=CCC1(O)C(=O)N2C(=C1C(=O)OCC)c1ccc3ccccc3c1CC2(C)C (stereo unspecified),0.7,0.7,30,31,61*
c1ccc(CCNc2ncnc3nc[nH]c23)cc1,0.9,0.6,13,38,7
CCc1nc2n[nH]c(N)c2c2c1CCCC2,1.1,1.1,-8,-14,1
CCOC(=O)N1CCC(NC(=O)CSCc2nc(-c3cccc(OC)c3)oc2C)CC1,0.3,0.4,67*,57*,13
C(=N\Nc1nc(N2CCOCC2)nc(N2CCOCC2)n1)/c1cccnc1,1,0.9,0,15,7
COc1ccc(S(=O)(=O)NN=C2CCCC2)cc1,1.1,0.7,-6,32,5
O=C(c1ccc2c(c1)N(Cc1ccccc1)C(=O)c1ccccc1S2)N1CCCC1,0.5,0.4,49,63*,41
COc1ccc(S(=O)(=O)N2Cc3ccccc3CC2C(=O)Nc2ccc(O)cc2)cc1OC (stereo unspecified),0.1,0.2,91*,80*,6
Fc1ccc(NC(=S)N2CCCC2)cc1Cl,x,x,x,x,15
CC(C)(C)NC(NC(=O)Cc1ccccc1)C(Cl)(Cl)Cl (stereo unspecified),0.9,0.3,5,70*,41
CC(C)OCCCNC(=O)c1ccc2c(c1)ncn2C1CCCC1,x,x,x,x,8
Cc1ccc(-c2noc(C3CCN(C(=O)Nc4ccc(C#N)cc4)CC3)n2)o1,0.4,0.2,61*,83*,35
O=C(c1cccc(-c2ccc(O)cc2)c1)N1CCOCC1,1.1,1,-14,-3,18
Cn1c(=O)c2c(ncn2CC(=O)Nc2nc3ccc(F)cc3s2)n(C)c1=O,0.4,1.2,59*,-20,9
Cc1ccc(OCC(=O)N2CCN(C(=O)c3cccs3)CC2)cc1,0.9,0.8,6,18,7
COc1cc(C(=O)Oc2ccccc2/C=N/NC(=O)c2ccc(C)cc2)cc(OC)c1OC,0.4,0.7,59*,33,2
CCOc1ccc(C2C(C(=O)Nc3ccc(F)cc3)=C(C)Nc3nc(CCCO)nn32)cc1 (stereo unspecified),0.4,1,62*,4,17
CC(C)Nc1nnc(SCC(=O)Nc2ccc3c(c2)C(=O)c2ccccc2C3=O)s1,x,x,x,x,9
COc1cccc(N(C(=O)Cn2nnc3ccccc32)C(C(=O)NCc2ccco2)c2cccnc2)c1 (stereo unspecified),0.7,0.2,32,79*,2
C/C(=N/NC(=O)c1ccoc1C)C12CC3CC(CC(C3)C1)C2,0.9,0.4,12,57*,5
CC(C)C1N(S(=O)(=O)c2ccccc2)CCN1S(=O)(=O)c1ccccc1,0,0,100*,100*,10
COc1ccc(CNC(=O)c2cnn3c(C(F)F)cc(C)nc23)cc1OC,0.9,0.4,5,57*,6
C/C(=N\S(=O)(=O)c1ccc(C)cc1)N1CCN(S(=O)(=O)c2ccccc2)C1,1,0.8,4,23,12
Cc1cc(C(F)(F)F)nn1CC(=O)N1CCCCC1C (stereo unspecified),1.3,1.2,-27,-22,3
Cc1ccc2c(c1)N(CC(=O)NCc1ccco1)C(=O)CO2,x,x,x,x,1
